NCOA3 inh: human NCOA3 inhibition; AID 588352; Q9Y6Q9; HEK293 GAL4-SRC3 luciferase reporter, luminescence; actives 0.17% (n = 360,000); inhibition, % at 3.6 µM;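 active = inhibition above a per-campaign cutoff, the mean of all compounds plus 3 SD, cut at about 60% in these data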;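 also: 0% = DMSO-treated cells and 100% = gossypol-treated cells at 36 µM; higher means less SRC3-driven luciferase light from the GAL4 reporter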
GalR3 antag: human GalR3 antagonism. O60755. HEK293 GalR3-CNG cAMP membrane potential fluorescence; galR3 body fused to GalR1 C-terminus. inhibition, % at 3 µM. actives 0.44% (n = 360,000);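 active = inhibition above the screen-wide average plus 3 SD, cut at about 13% in these data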;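 also: forskolin and galanin both at EC90 stimulate the cells; cAMP rise reported by CNG channel membrane potential dye signal; 0% = forskolin plus galanin with DMSO and 100% = forskolin alone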
SRC1 inh: inhibits human SRC1 coactivator; Q15788; HEK293 GAL4-SRC1 luciferase reporter, luminescence; inhibition, % at 3.6 µM; actives 0.12% (n = 360,000);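 active = inhibition above the campaign mean plus 3 SD, with each screening campaign given its own cutoff, cut at about 60% in these data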;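 also: 0% = DMSO treated cells and 100% = gossypol at 36 µM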
SRC2 inh: human SRC2 (NCOA2) inhibition; Q15596; HEK293 GAL4-SRC2 luciferase reporter, luminescence; inhibition, % at 9 µM; actives 0.17% (n = 370,000); AID 651957;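 active = inhibition above the mean inhibition of all tested compounds plus 3 SD, set per campaign, cut at about 52% in these data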;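 also: 0% = DMSO treated cells and 100% = cells given Gossypol at 36 µM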
Target sequence (Q15596 whole entry, looked up, the tested form may be a part): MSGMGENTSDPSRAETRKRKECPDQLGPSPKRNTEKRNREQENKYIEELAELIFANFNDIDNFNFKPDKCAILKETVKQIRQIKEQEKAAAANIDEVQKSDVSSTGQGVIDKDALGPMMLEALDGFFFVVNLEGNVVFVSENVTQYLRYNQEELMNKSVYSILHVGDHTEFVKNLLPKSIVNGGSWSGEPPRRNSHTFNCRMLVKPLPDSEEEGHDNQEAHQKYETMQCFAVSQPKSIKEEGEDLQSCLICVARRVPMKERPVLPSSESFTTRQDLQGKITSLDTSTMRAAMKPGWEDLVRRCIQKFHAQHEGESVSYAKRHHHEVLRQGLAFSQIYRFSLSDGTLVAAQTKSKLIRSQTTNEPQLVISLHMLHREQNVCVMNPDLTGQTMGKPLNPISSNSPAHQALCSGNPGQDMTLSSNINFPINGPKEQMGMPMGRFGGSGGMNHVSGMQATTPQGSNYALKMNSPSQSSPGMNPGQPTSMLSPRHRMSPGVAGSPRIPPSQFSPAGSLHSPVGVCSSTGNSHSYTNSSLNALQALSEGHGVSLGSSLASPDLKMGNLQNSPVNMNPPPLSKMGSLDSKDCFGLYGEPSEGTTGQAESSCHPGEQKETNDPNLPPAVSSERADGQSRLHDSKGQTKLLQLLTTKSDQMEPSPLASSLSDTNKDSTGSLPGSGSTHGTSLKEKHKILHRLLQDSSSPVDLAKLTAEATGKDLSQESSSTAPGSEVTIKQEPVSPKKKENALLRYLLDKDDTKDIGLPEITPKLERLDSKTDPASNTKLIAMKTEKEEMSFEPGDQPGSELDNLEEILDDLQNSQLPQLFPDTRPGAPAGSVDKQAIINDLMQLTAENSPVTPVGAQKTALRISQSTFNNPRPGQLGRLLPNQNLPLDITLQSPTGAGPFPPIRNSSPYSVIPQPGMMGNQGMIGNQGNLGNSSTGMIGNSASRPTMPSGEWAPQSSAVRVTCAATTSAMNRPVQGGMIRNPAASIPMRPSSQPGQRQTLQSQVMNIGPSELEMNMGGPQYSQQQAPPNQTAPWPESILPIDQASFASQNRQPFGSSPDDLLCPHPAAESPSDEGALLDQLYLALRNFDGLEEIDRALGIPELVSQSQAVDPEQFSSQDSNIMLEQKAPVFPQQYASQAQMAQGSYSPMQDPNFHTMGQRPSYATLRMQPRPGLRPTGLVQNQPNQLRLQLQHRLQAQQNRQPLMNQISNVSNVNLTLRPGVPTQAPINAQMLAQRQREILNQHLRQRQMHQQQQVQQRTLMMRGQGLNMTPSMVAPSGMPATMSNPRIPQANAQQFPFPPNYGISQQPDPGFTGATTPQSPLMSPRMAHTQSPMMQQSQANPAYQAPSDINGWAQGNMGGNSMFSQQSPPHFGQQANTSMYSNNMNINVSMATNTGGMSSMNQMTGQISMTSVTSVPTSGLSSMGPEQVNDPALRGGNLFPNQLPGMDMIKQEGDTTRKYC
COUP-TFII inh: inhibitors of human COUP-TFII (NR2F2); P24468; HEK293T NGFI-A luciferase reporter, luminescence; inhibition, % at 8.6 µM; actives 0.7% (n = 370,000); AID 686940;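 active = inhibition above a per-plate cutoff, mean inhibition of test wells between control levels plus 3 SD, cut at about 38% in these data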;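 also: cells cotransfected with COUP-TFII expression vector driving the NGFI-A reporter; 0% = median of COUP-TF2 test wells and 100% = reporter-only cells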
NR5A2 inv ag: NR5A2 inverse agonism in reporter assay; HEK293T StAR-luciferase reporter, LRH-1 transfected, 24 h; AID 602396; inhibition, % at 3.6 µM; actives 0.13% (n = 360,000); O00482;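 active = inhibition above the mean inhibition of all tested compounds plus 3 SD, cut at about 73% in these data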;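 also: 0% = DMSO wells and 100% = reporter-only cells lacking LRH-1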
GalR3 antag conf: GalR3 (human) antagonism, confirmation. shares compounds with GalR3 antag. HEK293 GalR3 CNG cAMP biosensor, membrane potential fluorescence; galR3 fused to GalR1 carboxy tail; challenged with forskolin and galanin at EC90. inhibition, % at 3 µM. actives 59% (n = 1,600). AID 652245;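 active = inhibition above the primary screen's cutoff, the mean inhibition of all screened compounds plus 3 SD, cut at about 13% in these data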;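 also: 0% = forskolin plus galanin and 100% = forskolin alone with DMSO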
CNG parental: counter-screen for GalR3 antagonists: nonspecific agonists in parental HEK-CNG cells. AID 652268. HEK293-CNG parental cells, cAMP membrane potential fluorescence; normalised: DMSO wells 0%, forskolin wells 100%. shares compounds with GalR3 antag. activation, % at 3 µM. actives 10% (n = 1,600); in the data active = activation above about 1.3%
Active calls of the source: *; / = no result shown. Compounds with a hit are over-represented: about 1.1% of the library has one in this group of screens.

SMILES	NCOA3 inh	GalR3 antag	SRC1 inh	SRC2 inh	COUP-TFII inh	NR5A2 inv ag	GalR3 antag conf	CNG parental
CCOC(=O)COc1cccc2c(=O)n(CC(=O)NCc3ccc(F)cc3)ccc12	-4	15*	-6	23	-72	14	22*	1
CC(=O)c1ccc(NC(=O)Nc2ccc(Br)cc2C)cc1	22	13*	0	19	0	-3	-3	0
CC(C)(O)C#Cc1ccc(C(=O)N2CCN(c3ccccc3)CC2)cc1	20	-7	-3	-11	9	10	/	/
CC(=O)OCC1OC(n2c(S)c(C#N)c(-c3ccccc3)c(C#N)c2=O)C(OC(C)=O)C(OC(C)=O)C1OC(C)=O (stereo not drawn)	-11	57*	-5	-1	-18	-8	87*	1
COc1c(/C=C2\SC(=Nc3ccccc3Cl)NC2=O)cccc1[N+](=O)[O-]	-29	51*	3	6	-3	12	65*	1
CCOc1ccc(C2NC(=O)Cc3cc(OC)c(OC)cc32)cc1 (stereo not drawn)	10	-13	6	-8	-1	1	/	/
COc1cc2c(cc1OC)-c1cc(Nc3ccc(N(C)C)cc3)nc(=O)n1CC2	-2	36*	-46	-19	-55	4	55*	0
COc1ccc(Cl)cc1NC(=O)Nc1ccccc1SC	3	/	3	11	14	-3	11	0
CSc1ncccc1C(=O)NCC(c1cccs1)N1CCOCC1 (stereo not drawn)	7	16*	0	13	-5	-3	-1	0
CN(CC(=O)NC(=O)NCc1ccccc1)CC(=O)Nc1ccc(Cl)c(C(F)(F)F)c1	-17	-3	-25	13	3	2	/	/
CCCCCCCCCCCCCCCC[n+]1ccc(C(N)=O)cc1	18	-8	-3	14	16	13	/	/
COc1ccc(-c2nc(CN3CCN(c4ccccc4OC)CC3)c(C)o2)cc1	12	-5	2	0	-5	-4	/	/
C/C(=N\OCc1nc2ccccc2c(=O)n1/N=C/c1cc([N+](=O)[O-])ccc1O)c1ccccc1	-1	6	-32	-24	4	-23	/	/
CCCCNC(=O)N(CC)c1c(N)n(Cc2ccccc2)c(=O)[nH]c1=O	-11	13*	-22	-15	-4	-4	3	0
CCOC(=O)c1oc2c(c1C)C(=O)CCC2	2	-11	-23	-6	-4	-8	/	/
CC1(C)CC(=O)/C(=C(\O)CCCN2C(=O)c3ccccc3C2=O)C(=NCC(=O)O)C1	3	15*	-16	-20	-17	5	1	0
O=C(Nc1cnn(Cc2ccc(Cl)cc2)c1)c1ccc([N+](=O)[O-])cc1	-3	3	1	20	3	36	/	/
CCOc1cc(CNCc2ccccc2)ccc1OCc1ccc(Cl)cc1	6	42*	-9	32	28	-4	26*	5.5*
COc1ccc(-c2cn3c(C)c(C(=O)N4CCN(c5ccc(F)cc5)CC4)sc3n2)cc1	2	/	9	-1	1	-1	/	/
COc1ccc(OCC(=O)Nc2ccccc2C(=O)NC(C)C)cc1	-2	-2	9	-18	0	-4	/	/
Cc1cc(Br)cn2c(Cc3cccc(Cl)c3)c(-c3ccco3)nc12	/	40*	/	-40	10	-2	41*	0
CC(=O)OCC(=O)Nc1ccc(Cl)cc1Cl	13	19*	-1	6	-8	1	0	0
COc1cc(C(c2c(C)[nH][nH]c2=O)c2c(C)[nH][nH]c2=O)ccc1OS(=O)(=O)c1ccc(C)cc1	9	-2	-3	-1	-2	9	/	/
COc1cccc(C(=O)Nn2c(-c3cccs3)nc3ccccc3c2=O)c1OC	4	-7	-11	9	6	6	/	/
CS(=O)(=O)c1cccc(C(=O)OCCCC(=O)c2ccccc2)c1	-11	-5	-13	18	6	-6	/	/
SMILES	NCOA3 inh	GalR3 antag	SRC1 inh	SRC2 inh	COUP-TFII inh	NR5A2 inv ag	GalR3 antag conf	CNG parental
CCCCCCCCCCCCCCCC[n+]1cccc(C(=O)N(CC)CC)c1	-6	-6	-4	1	-18	9	/	/
CC(C)CC1(C)NC(=O)N(CC(=O)Nc2cccc(S(=O)(=O)N(C)c3ccccc3)c2)C1=O (stereo not drawn)	6	14*	-1	-7	-9	12	57*	0
CCOCCCNC(=O)C1CCCN(S(=O)(=O)CC)C1 (stereo not drawn)	4	2	-15	-10	9	12	/	/
Cc1ccccc1NC(=O)CNc1ccc(Cl)c(C(F)(F)F)c1	5	14*	13	12	6	8	2	0
CC1(C)Cc2ccccc2-c2c1c(=O)n(Cc1ccccc1)c1nnnn21	7	-5	-45	0	0	-3	/	/
Cc1nc(NCC2CC2)c2nnn(Cc3ccccc3)c2n1	4	18*	-1	-2	-7	-11	-2	0
CC(C)CC1C(=O)N(Cc2cn(CC3CCCCC3)nn2)CCS(=O)(=O)N1Cc1ccc(-c2ccncc2)cc1 (stereo not drawn)	5	-5	-25	-15	14	6	/	/
COc1ccc(C2=NS(=O)(=O)N(C)C(C(=O)N(C)Cc3ccccc3)=C2)cc1OC	5	15*	-3	-16	2	17	22*	-1
COc1ccc(C(=O)c2ccc3oc(-c4ccc(OC)cc4)c(-c4ccc(O)cc4)c3c2)cc1	-2	13*	3	-16	-17	-34	5	-1
CC(OC(=O)CNC(=O)C12CC3CC(CC(C3)C1)C2)C(=O)Nc1ccc(N2CCOCC2)cc1 (stereo not drawn)	-9	-6	1	-35	-8	-2	/	/
c1ccc(Cn2cnc3ccccc32)cc1	-69	-3	-90	-67	-48	-128	/	/
Nc1nc2ccccc2cc1C(=O)NCc1ccc(Cl)cc1Cl	/	/	/	/	/	24	/	/
Cc1ccc2c(c1)C1(C(=O)N2C)N2CC3(C)CN1CC(C)(C2)C3=O (stereo not drawn)	23	-11	-3	6	-6	9	/	/
Cc1ccccc1S(=O)(=O)/N=C(/c1ccccc1)N1CCOCC1	22	14*	-6	14	17	17	7	0
COc1ccc(NC(=O)c2cc(F)cc(F)c2)cc1S(=O)(=O)N1CCCCC1	-24	-4	10	5	23	-11	/	/
CN(C)S(=O)(=O)N1CCC(Oc2ccc(C(=O)NC3CCOC(C)(C)C3)cc2)CC1 (stereo not drawn)	-7	-9	2	-25	7	-6	/	/

From PubChem BioAssay
